Test in all cases: DAPPL (digital affinity profiling via proximity ligation, sequencing); 10 mM Tris-HCl pH 7.5, 50 mM NaCl, 1 mM DTT, 4% glycerol, room temperature, 30 min; GST-TFs on glutathione beads, 16-mer random dsDNA library, 0.1% formaldehyde crosslink after washing; high values mean tight binding
Holding throughout (conditions): protein: recombinant; tags: N-terminal GST; dsDNA, one strand shown

The target of test [1] is T1, FLI1 (Homo sapiens, UniProt Q01543 1-452).
T1 sequence: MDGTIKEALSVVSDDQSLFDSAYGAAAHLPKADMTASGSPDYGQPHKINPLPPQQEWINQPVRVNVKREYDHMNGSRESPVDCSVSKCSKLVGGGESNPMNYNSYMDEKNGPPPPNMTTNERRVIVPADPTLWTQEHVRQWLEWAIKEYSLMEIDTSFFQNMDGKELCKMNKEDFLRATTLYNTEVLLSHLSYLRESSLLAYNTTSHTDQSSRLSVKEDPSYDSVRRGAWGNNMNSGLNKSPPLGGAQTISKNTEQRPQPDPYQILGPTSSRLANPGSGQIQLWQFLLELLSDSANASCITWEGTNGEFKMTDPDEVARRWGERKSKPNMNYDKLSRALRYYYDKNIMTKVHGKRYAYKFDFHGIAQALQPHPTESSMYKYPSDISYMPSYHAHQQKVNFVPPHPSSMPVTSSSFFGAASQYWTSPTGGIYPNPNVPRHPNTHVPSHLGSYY
An outline of the steps:
(§1)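 Binding signal is each hexamer's read frequency for a factor divided by its frequency in the tag-only sample. The factors were GST-fused human transcription factors from yeast, captured on glutathione beads, DNA-barcoded and pooled with that sample. Pools were incubated with 200 nmole of a random double-stranded 16-mer DNA library in Tris/NaCl/DTT/glycerol buffer at room temperature for 30 min, then washed, crosslinked with 0.1% formaldehyde, proximity-ligated with BsaI/T4 ligase (1 h, 37 °C), PCR-amplified and sequenced on an Illumina NextSeq500.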

Test [2] addresses T2, ELK1 (Homo sapiens, UniProt P19419 1-428).
T2 sequence: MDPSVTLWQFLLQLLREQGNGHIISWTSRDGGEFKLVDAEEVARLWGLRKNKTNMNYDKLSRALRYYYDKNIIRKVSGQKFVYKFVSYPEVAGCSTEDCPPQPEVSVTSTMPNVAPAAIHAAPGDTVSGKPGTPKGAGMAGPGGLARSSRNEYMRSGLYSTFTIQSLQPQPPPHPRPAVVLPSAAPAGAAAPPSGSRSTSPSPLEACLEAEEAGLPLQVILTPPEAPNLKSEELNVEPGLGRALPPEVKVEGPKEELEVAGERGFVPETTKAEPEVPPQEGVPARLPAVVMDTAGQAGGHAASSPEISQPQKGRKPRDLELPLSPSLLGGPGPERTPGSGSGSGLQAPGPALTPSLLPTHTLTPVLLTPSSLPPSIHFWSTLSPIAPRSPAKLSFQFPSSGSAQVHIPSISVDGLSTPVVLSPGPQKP
In short, it runs like this: as §1

The target of test [3] is T3, GABPA (Homo sapiens, UniProt Q06546 1-454).
T3 sequence: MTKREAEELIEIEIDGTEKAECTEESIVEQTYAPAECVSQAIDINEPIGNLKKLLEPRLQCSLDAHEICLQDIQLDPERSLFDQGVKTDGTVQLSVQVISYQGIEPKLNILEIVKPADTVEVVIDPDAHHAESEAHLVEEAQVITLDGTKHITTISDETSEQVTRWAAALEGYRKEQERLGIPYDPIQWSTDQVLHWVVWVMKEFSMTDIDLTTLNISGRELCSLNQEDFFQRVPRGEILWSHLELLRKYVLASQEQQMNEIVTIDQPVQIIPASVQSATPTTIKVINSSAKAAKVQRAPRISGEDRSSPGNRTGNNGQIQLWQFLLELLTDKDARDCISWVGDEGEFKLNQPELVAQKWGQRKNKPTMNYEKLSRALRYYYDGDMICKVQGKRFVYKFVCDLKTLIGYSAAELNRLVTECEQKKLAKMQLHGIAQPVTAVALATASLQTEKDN
An outline of the steps: as §1

In test [4] the target is T4, ERG (Homo sapiens, UniProt P11308 1-479).
T4 sequence: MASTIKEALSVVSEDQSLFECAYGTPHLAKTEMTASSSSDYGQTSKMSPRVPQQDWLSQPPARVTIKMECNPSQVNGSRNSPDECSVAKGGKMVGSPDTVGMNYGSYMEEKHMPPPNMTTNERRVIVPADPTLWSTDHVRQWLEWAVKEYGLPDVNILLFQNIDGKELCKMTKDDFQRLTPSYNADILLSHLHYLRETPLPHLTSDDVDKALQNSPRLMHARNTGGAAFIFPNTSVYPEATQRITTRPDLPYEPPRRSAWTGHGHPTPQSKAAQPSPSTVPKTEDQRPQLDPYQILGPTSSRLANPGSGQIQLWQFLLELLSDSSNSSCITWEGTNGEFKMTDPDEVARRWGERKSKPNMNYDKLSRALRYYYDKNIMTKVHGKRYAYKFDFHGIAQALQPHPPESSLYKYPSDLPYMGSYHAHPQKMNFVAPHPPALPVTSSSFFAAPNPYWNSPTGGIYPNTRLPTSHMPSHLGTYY
In short, it runs like this:
as §1

Test [5] has as its target ELF1 (Homo sapiens, UniProt P32519 1-619). In short, it runs like this:
as §1

The target of test [6] is T5, EHF (Homo sapiens, UniProt Q9NZC4 1-300).
T5 sequence: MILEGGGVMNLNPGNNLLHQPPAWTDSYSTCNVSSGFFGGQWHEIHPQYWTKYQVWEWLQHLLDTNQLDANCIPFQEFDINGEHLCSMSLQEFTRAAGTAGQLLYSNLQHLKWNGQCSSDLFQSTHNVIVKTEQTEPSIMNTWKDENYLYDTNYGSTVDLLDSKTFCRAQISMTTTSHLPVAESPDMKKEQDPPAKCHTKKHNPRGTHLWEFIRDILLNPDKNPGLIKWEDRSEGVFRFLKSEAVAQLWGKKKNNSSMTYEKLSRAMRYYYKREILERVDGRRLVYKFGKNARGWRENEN
In short, it runs like this:
as §1

Test [7] addresses SPI1 (Homo sapiens, UniProt P17947 1-270). In short, it runs like this:
as §1

In test [8] the target is SPIB (Homo sapiens, UniProt Q01892 1-262). An outline of the steps:
as §1

The target in test [9] is T6, ELK3 (Homo sapiens, UniProt P41970 1-407).
T6 sequence: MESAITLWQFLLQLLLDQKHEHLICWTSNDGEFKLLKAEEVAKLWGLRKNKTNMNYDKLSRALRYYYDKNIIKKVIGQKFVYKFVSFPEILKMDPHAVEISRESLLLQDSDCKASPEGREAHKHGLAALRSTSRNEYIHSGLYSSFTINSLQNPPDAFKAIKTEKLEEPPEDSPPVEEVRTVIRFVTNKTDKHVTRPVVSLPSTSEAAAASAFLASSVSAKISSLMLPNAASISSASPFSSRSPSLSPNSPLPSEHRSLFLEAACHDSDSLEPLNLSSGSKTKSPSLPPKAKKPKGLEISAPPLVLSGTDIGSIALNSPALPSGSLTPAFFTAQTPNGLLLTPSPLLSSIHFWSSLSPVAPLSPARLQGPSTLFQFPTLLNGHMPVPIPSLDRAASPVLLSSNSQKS
An outline of the steps:
as §1

Test [10] has as its target T7, FEV (Homo sapiens, UniProt Q99581 1-238).
T7 sequence: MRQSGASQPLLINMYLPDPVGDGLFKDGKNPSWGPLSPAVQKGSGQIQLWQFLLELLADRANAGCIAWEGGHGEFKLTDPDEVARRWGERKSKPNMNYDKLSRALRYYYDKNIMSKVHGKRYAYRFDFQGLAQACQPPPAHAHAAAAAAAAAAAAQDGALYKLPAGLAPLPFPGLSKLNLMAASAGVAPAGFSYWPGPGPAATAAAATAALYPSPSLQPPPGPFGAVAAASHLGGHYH
In short, it runs like this:
as §1

For test [11], the target named is ETV5 (Homo sapiens, UniProt P41161 1-510). In short, it runs like this: as §1
Chain of ETV5 (P41161 whole entry): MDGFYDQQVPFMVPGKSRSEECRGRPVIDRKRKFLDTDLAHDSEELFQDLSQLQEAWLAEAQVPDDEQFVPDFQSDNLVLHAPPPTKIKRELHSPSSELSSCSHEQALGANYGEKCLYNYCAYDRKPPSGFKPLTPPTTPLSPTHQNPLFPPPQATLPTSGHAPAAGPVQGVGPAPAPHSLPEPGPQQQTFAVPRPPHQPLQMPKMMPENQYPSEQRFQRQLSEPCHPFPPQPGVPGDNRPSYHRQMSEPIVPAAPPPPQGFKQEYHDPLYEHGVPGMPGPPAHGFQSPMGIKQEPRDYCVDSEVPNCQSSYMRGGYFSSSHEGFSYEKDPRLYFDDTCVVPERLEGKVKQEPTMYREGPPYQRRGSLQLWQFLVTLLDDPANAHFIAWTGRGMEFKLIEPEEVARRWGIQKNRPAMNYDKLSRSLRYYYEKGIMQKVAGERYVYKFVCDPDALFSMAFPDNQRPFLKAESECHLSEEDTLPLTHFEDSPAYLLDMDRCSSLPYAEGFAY
In test [12] the target is T8, SPIC (Homo sapiens, UniProt Q8N5J4 1-248).
T8 sequence: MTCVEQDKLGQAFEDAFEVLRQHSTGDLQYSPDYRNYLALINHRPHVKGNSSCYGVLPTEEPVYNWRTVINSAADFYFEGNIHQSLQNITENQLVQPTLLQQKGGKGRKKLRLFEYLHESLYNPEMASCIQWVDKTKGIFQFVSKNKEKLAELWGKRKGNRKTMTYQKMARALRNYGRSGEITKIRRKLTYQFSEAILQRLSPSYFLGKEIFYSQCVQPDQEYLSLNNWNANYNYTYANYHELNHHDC
In short, it runs like this: as §1

Test [13] has as its target ELF4 (Homo sapiens, UniProt Q99607 1-663). An outline of the steps: as §1
In test [14] the target is T9, ELK4 (Homo sapiens, UniProt P28324-2 1-405).
T9 sequence: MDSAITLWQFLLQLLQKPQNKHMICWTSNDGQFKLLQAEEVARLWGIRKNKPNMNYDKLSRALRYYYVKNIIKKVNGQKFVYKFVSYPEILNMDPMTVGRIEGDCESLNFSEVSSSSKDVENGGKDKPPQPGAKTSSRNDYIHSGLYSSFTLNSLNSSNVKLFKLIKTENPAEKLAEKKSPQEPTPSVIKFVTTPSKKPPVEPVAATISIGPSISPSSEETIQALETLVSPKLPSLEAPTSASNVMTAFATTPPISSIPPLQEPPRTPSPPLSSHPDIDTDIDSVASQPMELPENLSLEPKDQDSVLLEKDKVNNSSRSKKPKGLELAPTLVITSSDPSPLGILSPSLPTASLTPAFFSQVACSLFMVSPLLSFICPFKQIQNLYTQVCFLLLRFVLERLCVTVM
In short, it runs like this: as §1

The target of test [15] is T10, ETV2 (Homo sapiens, UniProt O00321 1-342).
T10 sequence: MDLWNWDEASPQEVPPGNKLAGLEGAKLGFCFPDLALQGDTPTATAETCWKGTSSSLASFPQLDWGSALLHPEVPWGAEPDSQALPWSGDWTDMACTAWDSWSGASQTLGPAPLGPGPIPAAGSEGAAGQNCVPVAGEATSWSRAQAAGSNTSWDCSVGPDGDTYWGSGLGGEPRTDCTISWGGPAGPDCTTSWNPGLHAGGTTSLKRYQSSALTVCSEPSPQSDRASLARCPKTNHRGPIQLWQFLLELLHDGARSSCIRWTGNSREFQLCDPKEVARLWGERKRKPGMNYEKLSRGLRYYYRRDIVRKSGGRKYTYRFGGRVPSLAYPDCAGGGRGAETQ
In short, it runs like this: as §1

Test [16] deals with T11, ELF3 (Homo sapiens, UniProt P78545 1-371).
T11 sequence: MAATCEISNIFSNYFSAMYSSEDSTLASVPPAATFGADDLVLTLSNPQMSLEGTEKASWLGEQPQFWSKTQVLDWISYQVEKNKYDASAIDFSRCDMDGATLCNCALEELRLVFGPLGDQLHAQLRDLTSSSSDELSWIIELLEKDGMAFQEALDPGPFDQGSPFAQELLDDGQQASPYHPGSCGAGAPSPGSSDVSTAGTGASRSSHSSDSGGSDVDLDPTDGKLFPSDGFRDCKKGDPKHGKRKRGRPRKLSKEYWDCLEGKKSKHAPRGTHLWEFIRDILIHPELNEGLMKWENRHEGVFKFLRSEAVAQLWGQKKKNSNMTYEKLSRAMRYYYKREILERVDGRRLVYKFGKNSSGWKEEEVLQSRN
An outline of the steps:
as §1

For test [17], the target named is CRX (Homo sapiens, UniProt O43186 1-299). In short, it runs like this:
as §1

Test [18] concerns the target ETV1 (Homo sapiens, UniProt P50549 1-477). An outline of the steps: as §1

Chain of ELF4 (Q99607 whole entry): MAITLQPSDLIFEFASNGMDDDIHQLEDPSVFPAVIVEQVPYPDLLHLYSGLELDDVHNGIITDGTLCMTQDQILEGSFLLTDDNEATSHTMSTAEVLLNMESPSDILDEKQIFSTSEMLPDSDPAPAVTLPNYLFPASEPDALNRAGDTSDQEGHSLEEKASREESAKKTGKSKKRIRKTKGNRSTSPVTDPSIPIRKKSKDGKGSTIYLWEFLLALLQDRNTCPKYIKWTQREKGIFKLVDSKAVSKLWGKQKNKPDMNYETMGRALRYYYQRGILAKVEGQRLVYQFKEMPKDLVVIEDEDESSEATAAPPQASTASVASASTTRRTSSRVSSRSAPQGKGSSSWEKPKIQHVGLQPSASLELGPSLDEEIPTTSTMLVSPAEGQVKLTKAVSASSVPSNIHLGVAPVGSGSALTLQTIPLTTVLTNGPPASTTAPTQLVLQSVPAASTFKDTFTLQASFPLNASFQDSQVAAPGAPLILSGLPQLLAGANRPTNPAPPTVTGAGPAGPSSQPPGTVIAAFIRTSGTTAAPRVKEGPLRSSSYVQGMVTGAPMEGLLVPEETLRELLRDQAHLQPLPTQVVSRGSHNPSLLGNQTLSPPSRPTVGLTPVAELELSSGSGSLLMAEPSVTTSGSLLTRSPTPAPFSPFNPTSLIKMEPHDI
Chain of ETV1 (P50549 whole entry): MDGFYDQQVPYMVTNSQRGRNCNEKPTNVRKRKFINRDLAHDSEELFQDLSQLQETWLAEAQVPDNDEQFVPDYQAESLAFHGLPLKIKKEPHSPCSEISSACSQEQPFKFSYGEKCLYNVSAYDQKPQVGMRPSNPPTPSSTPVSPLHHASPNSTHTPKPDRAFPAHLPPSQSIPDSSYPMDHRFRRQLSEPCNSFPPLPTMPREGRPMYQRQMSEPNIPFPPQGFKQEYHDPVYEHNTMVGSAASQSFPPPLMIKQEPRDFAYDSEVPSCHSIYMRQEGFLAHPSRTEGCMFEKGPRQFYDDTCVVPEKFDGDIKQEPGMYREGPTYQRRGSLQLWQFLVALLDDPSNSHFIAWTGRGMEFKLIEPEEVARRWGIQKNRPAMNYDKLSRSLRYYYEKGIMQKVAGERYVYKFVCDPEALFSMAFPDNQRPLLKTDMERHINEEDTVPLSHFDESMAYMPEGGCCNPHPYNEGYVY
Chain of CRX (O43186 whole entry): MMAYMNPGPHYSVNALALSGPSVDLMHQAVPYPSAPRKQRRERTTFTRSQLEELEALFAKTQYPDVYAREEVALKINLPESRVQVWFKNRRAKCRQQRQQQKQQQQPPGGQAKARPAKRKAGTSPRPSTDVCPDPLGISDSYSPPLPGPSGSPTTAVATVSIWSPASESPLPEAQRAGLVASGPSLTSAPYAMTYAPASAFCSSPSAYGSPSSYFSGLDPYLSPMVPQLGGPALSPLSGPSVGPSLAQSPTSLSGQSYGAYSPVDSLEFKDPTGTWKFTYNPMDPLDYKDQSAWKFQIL
Chain of SPIB (Q01892 whole entry): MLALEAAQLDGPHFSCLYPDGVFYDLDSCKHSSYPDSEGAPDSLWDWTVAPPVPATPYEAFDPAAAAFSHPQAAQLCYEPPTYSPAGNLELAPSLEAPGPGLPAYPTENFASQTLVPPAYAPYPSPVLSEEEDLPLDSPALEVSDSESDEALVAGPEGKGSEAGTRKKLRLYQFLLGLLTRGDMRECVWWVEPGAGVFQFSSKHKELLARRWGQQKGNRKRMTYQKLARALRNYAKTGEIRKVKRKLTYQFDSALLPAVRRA
Chain of ELF1 (P32519 whole entry): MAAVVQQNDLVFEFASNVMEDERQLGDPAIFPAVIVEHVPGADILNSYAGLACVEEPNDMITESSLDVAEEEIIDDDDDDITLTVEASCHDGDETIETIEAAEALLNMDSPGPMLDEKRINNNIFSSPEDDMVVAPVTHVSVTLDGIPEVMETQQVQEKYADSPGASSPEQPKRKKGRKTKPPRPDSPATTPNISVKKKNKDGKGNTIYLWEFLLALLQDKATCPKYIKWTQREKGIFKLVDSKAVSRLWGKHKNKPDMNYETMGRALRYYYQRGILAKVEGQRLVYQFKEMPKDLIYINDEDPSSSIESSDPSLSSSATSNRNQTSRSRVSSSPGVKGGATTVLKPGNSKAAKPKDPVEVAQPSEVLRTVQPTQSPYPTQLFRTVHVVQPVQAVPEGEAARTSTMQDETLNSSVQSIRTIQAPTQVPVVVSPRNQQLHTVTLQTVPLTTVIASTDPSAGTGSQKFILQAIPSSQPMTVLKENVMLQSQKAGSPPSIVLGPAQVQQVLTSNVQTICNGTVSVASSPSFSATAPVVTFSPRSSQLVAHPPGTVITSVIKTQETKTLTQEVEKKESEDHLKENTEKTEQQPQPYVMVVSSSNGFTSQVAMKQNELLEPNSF

In the case of TGCATA, the binding signal in test [1] was 1.08 fold enrichment (6-mer frequency, TF over GST control); in [2], 1.11 fold enrichment (6-mer frequency, TF over GST control); in test [3], 1.13 fold enrichment (6-mer frequency, TF over GST control); in test [4], 1.11 fold enrichment (6-mer frequency, TF over GST control); in test [5], 1.06 fold enrichment (6-mer frequency, TF over GST control); in test [6], 1.16 fold enrichment (6-mer frequency, TF over GST control). In addition, the binding signal in [7] is 1.15 fold enrichment (6-mer frequency, TF over GST control); in test [8] it was 1.11 fold enrichment (6-mer frequency, TF over GST control); in test [9], 1.15 fold enrichment (6-mer frequency, TF over GST control); in test [10], 1.13 fold enrichment (6-mer frequency, TF over GST control); in [11], 1.14 fold enrichment (6-mer frequency, TF over GST control); in [12] it was 1.17 fold enrichment (6-mer frequency, TF over GST control). For the same sequence, the binding signal in test [13] was 1.2 fold enrichment (6-mer frequency, TF over GST control); in test [14], 1.13 fold enrichment (6-mer frequency, TF over GST control); in [15], 1.02 fold enrichment (6-mer frequency, TF over GST control); in test [16], 1.03 fold enrichment (6-mer frequency, TF over GST control); in [17], 1.01 fold enrichment (6-mer frequency, TF over GST control); in test [18], 1.07 fold enrichment (6-mer frequency, TF over GST control).

The values above are taken from publication PMC7862700, “An all-to-all approach to the identification of sequence-specific readers for epigenetic DNA modifications on cytosine”.
